Results published in PubChem BioAssay (NCATS).
Results filed as inconclusive are left out. Active and inactive are the calls of the source. The call rests on the fitted dose curve; in most records, active means well fitted curve in the direction sought with a large enough effect; inconclusive means small, poorly fitted or top-dose-only effect, or another doubt; inactive means no such curve, though single readings can be large; an effect the other way counts as inactive or inconclusive.

Assays:
[1] = qHTS of pediatric cancer cell lines to identify multiple opportunities for drug repurposing: Primary screen for LAN-5 cells (AID 1347100);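 further: plate controls were DMSO neutral control for no effect and bortezomib positive control for full effect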
Method in brief: (§1)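 Cells (500-1,000/well) in growth media were settled 5 h at 37 degrees C, then given compounds for 48 h. Viability was read as CellTiter-Glo luminescence. Primary runs used MIPE at 11 points (0.78 nM-46 µM) and NPC at 8 points (0.59 nM-46 µM); follow-ups used 11 points.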

[2] = qHTS of pediatric cancer cell lines to identify multiple opportunities for drug repurposing: Primary screen for BT-12 cells (AID 1347101); further: nearly all actives have a fitted effect of over 25% in size; further: potency means the concentration at half of the fitted maximal effect;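 on activity change, negative = cytotoxic: plate controls were DMSO for no effect and bortezomib positive control for full effect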
Method in brief: (§2)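 Cells (500-1,000/well) rested 5 h, then received compounds for 48 h; metabolically active cells were measured by CellTiter-Glo luminescence. Final concentrations spanned up to 46 µM (MIPE, 11-point) or 0.59 nM-46 µM (NPC, 8-point) in primary screens, 11-point in follow-ups.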

[3] = qHTS of pediatric cancer cell lines to identify multiple opportunities for drug repurposing: Primary screen for Rh18 cells (AID 1347102); further: on the % scale 0 is the no-effect control and ±100 the full control effect; nearly all actives have a fitted effect of over 65% in size
Method in brief: as §1

[4] = qHTS of pediatric cancer cell lines to identify multiple opportunities for drug repurposing: Primary screen for OHS-50 cells (AID 1347103); further: nearly all actives have a fitted effect of over 40% in size; further: potency means the concentration at half of the fitted maximal effect;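 on activity change, negative = cytotoxic: plate controls were DMSO neutral control for no effect and bortezomib positive control for full effect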
Method in brief: as §2

[5] = qHTS of pediatric cancer cell lines to identify multiple opportunities for drug repurposing: Primary screen for RD cells (AID 1347104);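 further: plate controls were DMSO for no effect and bortezomib for full effect; nearly all actives have a fitted effect of over 55% in size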
Method in brief: (§3)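 500-1,000 cells/well; 5 h pre-incubation 37 °C/5% CO2; compound pinned; 48 h; CellTiter-Glo, 15 min RT; luminescence. MIPE 11-pt from 0.78 nM, NPC 8-pt from 0.59 nM final. Bortezomib 2.3 µM final as positive control.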

[6] = qHTS of pediatric cancer cell lines to identify multiple opportunities for drug repurposing: Primary screen for MG 63 (6-TG R) cells (AID 1347105); further: on the % scale 0 is the no-effect control and ±100 the full control effect; nearly all actives have a fitted effect of over 50% in size
Method in brief: as §3

[7] = qHTS of pediatric cancer cell lines to identify multiple opportunities for drug repurposing: Primary screen for control Hh wild type fibroblast cells (AID 1347106);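 further: series mostly up to about 46 µM; on the % scale 0 is the no-effect control and ±100 the full control effect; a drop in luminescence marks cytotoxicity and a rise apparent proliferation; nearly all actives have a fitted effect of over 55% in size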
Method in brief: as §1

[8] = qHTS of pediatric cancer cell lines to identify multiple opportunities for drug repurposing: Primary screen for Rh30 cells (AID 1347107); further: series mostly up to about 46 µM; on the % scale 0 is the no-effect control and ±100 the full control effect; nearly all actives have a fitted effect of over 75% in size
Method in brief: as §1

[9] = qHTS of pediatric cancer cell lines to identify multiple opportunities for drug repurposing: Primary screen for Rh41 cells (AID 1347108);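 further: series mostly up to about 46 µM; luminescence drop marks cytotoxic hits; nearly all actives have a fitted effect of over 70% in size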
Method in brief: as §3

[10] = qHTS of pediatric cancer cell lines to identify multiple opportunities for drug repurposing: Confirmatory screen for NB1643 cells (AID 1347109); further: nearly all actives have a fitted effect of over 45% in size; further: potency means the concentration at half of the fitted maximal effect;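 on activity change, negative = cytotoxic: plate controls were DMSO for no effect and bortezomib for full effect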
Method in brief: as §1

CCOC(=O)[C@H](CCc1ccccc1)N[C@@H](C)C(=O)N1C(=O)N(C)C[C@H]1C(=O)O
inactive: Potency [1] | Potency [2] | Potency [3] | Potency [4] | Potency [5] | Potency [6] | outcome [7] | outcome [8] | Potency [9]

CC(=O)OCC(=O)[C@@]1(O)CC[C@H]2[C@@H]3CCC4=CC(=O)CC[C@]4(C)[C@H]3C(=O)C[C@@]21C
inactive: Potency [1] | Potency [2] | Potency [3] | Potency [4] | Potency [5] | Potency [6] | outcome [7] | outcome [8] | Potency [9]

C[C@H](N)[C@H](O)c1cccc(O)c1
inactive: Potency [1] | Potency [2] | Potency [3] | Potency [4] | Potency [5] | Potency [6] | outcome [7] | outcome [8] | Potency [9]

CN(C)CC[C@@H](c1ccc(Cl)cc1)c1ccccn1
inactive: Potency [1] | Potency [2] | Potency [3] | Potency [4] | Potency [5] | Potency [6] | outcome [7] | outcome [8] | Potency [9]

Nc1ccc(S(=O)(=O)Nc2nccs2)cc1
inactive: Potency [1] | Potency [2] | Potency [3] | Potency [4] | Potency [5] | Potency [6] | outcome [7] | outcome [8] | Potency [9]

Nc1ccc(S(=O)(=O)Nc2ccc(Cl)nn2)cc1
inactive: Potency [1] | Potency [2] | Potency [3] | Potency [4] | Potency [5] | Potency [6] | outcome [7] | outcome [8] | Potency [9]

CCOC(CN1CCN(CC(C)C(=O)c2ccccc2)CC1)c1ccccc1 (centres undefined)
inactive: Potency [1] | Potency [2] | Potency [3] | Potency [4] | Potency [5] | Potency [6] | outcome [7] | outcome [8] | Potency [9]

O=C(O)c1ccccc1O
inactive: Potency [1] | Potency [2] | Potency [3] | Potency [4] | Potency [5] | Potency [6] | outcome [7] | outcome [8] | Potency [9]

CCCCC/C(C=O)=C\c1ccccc1
active: Potency [2] 155 nM | Potency [4] 1 nM | Potency [10] 7370 nM
inactive: Potency [1] | Potency [3] | Potency [5] | Potency [6] | outcome [7] | outcome [8] | Potency [9]

O=C(O)CC(O)C(=O)O (centres undefined)
inactive: Potency [1] | Potency [2] | Potency [3] | Potency [4] | Potency [5] | Potency [6] | outcome [7] | outcome [8] | Potency [9]

O=C(O)Cc1sc(-c2ccccc2)nc1-c1ccc(Cl)cc1
inactive: Potency [1] | Potency [2] | Potency [3] | Potency [4] | Potency [5] | Potency [6] | outcome [7] | outcome [8] | Potency [9]

O=C1OC(OC(=O)c2cccnc2Nc2cccc(C(F)(F)F)c2)c2ccccc21 (centres undefined)
inactive: Potency [1] | Potency [2] | Potency [3] | Potency [4] | Potency [5] | Potency [6] | outcome [7] | outcome [8] | Potency [9]

Cn1cc[nH]c1=S
inactive: Potency [1] | Potency [2] | Potency [3] | Potency [4] | Potency [5] | Potency [6] | outcome [7] | outcome [8] | Potency [9]

NS(=O)(=O)c1cc2c(cc1C(F)(F)F)NC(Cc1ccccc1)NS2(=O)=O (centres undefined)
inactive: Potency [1] | Potency [2] | Potency [3] | Potency [4] | Potency [5] | Potency [6] | outcome [7] | outcome [8] | Potency [9]

COc1ccc(S(=O)(=O)Nc2nnc(CC(C)C)s2)cc1
inactive: Potency [1] | Potency [2] | Potency [3] | Potency [4] | Potency [5] | Potency [6] | outcome [7] | outcome [8] | Potency [9]

O=C1O[C@H]([C@@H](O)CO)C(O)=C1O
inactive: Potency [1] | Potency [2] | Potency [3] | Potency [4] | Potency [5] | Potency [6] | outcome [7] | outcome [8] | Potency [9]

CCn1cc(C(=O)O)c(=O)c2cnc(N3CCNCC3)nc21
inactive: Potency [1] | Potency [2] | Potency [3] | Potency [4] | Potency [5] | Potency [6] | outcome [7] | outcome [8] | Potency [9]

O=C(O)CN1C(=O)c2cccc3cccc(c23)C1=O
active: Potency [2] 1 nM | Potency [4] 1 nM
inactive: Potency [1] | Potency [3] | Potency [5] | Potency [6] | outcome [7] | outcome [8] | Potency [9]

CN1CCC[C@@H]1Cc1c[nH]c2ccc(CCS(=O)(=O)c3ccccc3)cc12
inactive: Potency [1] | Potency [2] | Potency [3] | Potency [4] | Potency [5] | Potency [6] | outcome [7] | outcome [8] | Potency [9]

NC(CSCC(=O)O)C(=O)O (centres undefined)
inactive: Potency [1] | Potency [2] | Potency [3] | Potency [4] | Potency [5] | Potency [6] | outcome [7] | outcome [8] | Potency [9]

C[C@H](NC(CCc1ccccc1)C(=O)O)C(=O)N1CCC[C@H]1C(=O)O (some centres undefined)
inactive: Potency [1] | Potency [2] | Potency [3] | Potency [4] | Potency [5] | Potency [6] | outcome [7] | outcome [8] | Potency [9]

CC1(C)Oc2ccc(C#N)cc2[C@@H](N2CCCC2=O)[C@@H]1O
inactive: Potency [1] | Potency [2] | Potency [3] | Potency [4] | Potency [5] | Potency [6] | outcome [7] | outcome [8] | Potency [9]

COc1ccc(Cl)cc1C(=O)NCCc1ccc(S(=O)(=O)NC(=O)NC2CCCCC2)cc1
inactive: Potency [1] | Potency [2] | Potency [3] | Potency [4] | Potency [5] | Potency [6] | outcome [7] | outcome [8] | Potency [9]

C=CCn1c(=O)n([C@@H]2O[C@H](CO)[C@@H](O)[C@H]2O)c2nc(N)[nH]c(=O)c21
inactive: Potency [1] | Potency [2] | Potency [3] | Potency [4] | Potency [5] | Potency [6] | outcome [7] | outcome [8] | Potency [9]

CO/N=C(\C(=O)N[C@@H]1C(=O)N2C(C(=O)O)=C(CSc3nc(=O)c(O)nn3C)CS[C@H]12)c1csc(N)n1
inactive: Potency [1] | Potency [2] | Potency [3] | Potency [4] | Potency [5] | Potency [6] | outcome [7] | outcome [8] | Potency [9]

CC/C=C(\C(=O)N[C@@H]1C(=O)N2C(C(=O)OCOC(=O)C(C)(C)C)=C(COC(N)=O)CS[C@H]12)c1csc(N)n1
inactive: Potency [1] | Potency [2] | Potency [3] | Potency [4] | Potency [5] | Potency [6] | outcome [7] | outcome [8] | Potency [9]

C[C@H]1O[C@@H](n2cc(F)c(=O)[nH]c2=O)[C@H](O)[C@@H]1O
inactive: Potency [1] | Potency [2] | Potency [3] | Potency [4] | Potency [5] | Potency [6] | outcome [7] | outcome [8] | Potency [9]

OC[C@H]1O[C@@H](O[C@@H]2[C@@H](CO)O[C@](O)(CO)[C@H]2O)[C@H](O)[C@@H](O)[C@H]1O
inactive: Potency [1] | Potency [2] | Potency [3] | Potency [4] | Potency [5] | Potency [6] | outcome [7] | outcome [8] | Potency [9]

CCCCN(CCCC)CCCOC(=O)c1ccc(N)cc1
inactive: Potency [1] | Potency [2] | Potency [3] | Potency [4] | Potency [5] | Potency [6] | outcome [7] | outcome [8] | Potency [9]

C[C@]12C[C@H](O)[C@H]3[C@@H](CCC4=CC(=O)CC[C@@]43C)[C@@H]1CC[C@@H]2C(=O)CO
inactive: Potency [1] | Potency [2] | Potency [3] | Potency [4] | Potency [5] | Potency [6] | outcome [7] | outcome [8] | Potency [9]

COc1cc2[nH]c(=O)[nH]c(=O)c2cc1OC
inactive: Potency [1] | Potency [2] | Potency [3] | Potency [4] | Potency [5] | Potency [6] | outcome [7] | outcome [8] | Potency [9]

O=C1c2c(O)cccc2Cc2cccc(O)c21
inactive: Potency [1] | Potency [2] | Potency [3] | Potency [4] | Potency [5] | Potency [6] | outcome [7] | outcome [8] | Potency [9]

CCCCC(CC)COC(=O)c1ccccc1O (centres undefined)
inactive: Potency [1] | Potency [2] | Potency [3] | Potency [4] | Potency [5] | Potency [6] | outcome [7] | outcome [8] | Potency [9]

CCOC(=O)c1ccc(O)cc1
inactive: Potency [1] | Potency [2] | Potency [3] | Potency [4] | Potency [5] | Potency [6] | outcome [7] | outcome [8] | Potency [9]

O=C1N=C(O)CN1/N=C/c1ccc(-c2ccc([N+](=O)[O-])cc2)o1
inactive: Potency [1] | Potency [2] | Potency [3] | Potency [4] | Potency [5] | Potency [6] | outcome [7] | outcome [8] | Potency [9] | Potency [10]

CN1[C@@H]2CC[C@H]1CC(OC(=O)C(O)c1ccccc1)C2 (some centres undefined)
inactive: Potency [1] | Potency [2] | Potency [3] | Potency [4] | Potency [5] | Potency [6] | outcome [7] | outcome [8] | Potency [9]

O=C(O)[C@@H]1CSCN1
inactive: Potency [1] | Potency [2] | Potency [3] | Potency [4] | Potency [5] | Potency [6] | outcome [8]

CC(=O)Nc1ccc(/C=N/NC(N)=S)cc1
inactive: Potency [1] | Potency [2] | Potency [3] | Potency [4] | Potency [5] | Potency [6] | outcome [7] | outcome [8] | Potency [9]

NCC(=O)CCC(=O)O
inactive: Potency [1] | Potency [2] | Potency [3] | Potency [4] | Potency [5] | Potency [6] | outcome [7] | outcome [8] | Potency [9]

CCN(CC)CCNC(C(=O)OCCC(C)C)c1ccccc1 (centres undefined)
inactive: Potency [1] | Potency [2] | Potency [3] | Potency [4] | Potency [5] | outcome [7] | outcome [8] | Potency [9]

COc1ccccc1O
inactive: Potency [1] | Potency [2] | Potency [3] | Potency [4] | Potency [5] | outcome [7] | outcome [8] | Potency [9]

CNC(=O)Oc1ccc2c(c1)[C@]1(C)CCN(C)[C@@H]1N2C
inactive: Potency [1] | Potency [2] | Potency [3] | Potency [4] | Potency [5] | Potency [6] | outcome [8] | Potency [9]

CN1CCOC(c2ccccc2)c2ccccc2C1 (centres undefined)
inactive: Potency [1] | Potency [2] | Potency [3] | Potency [4] | Potency [5] | outcome [7] | outcome [8] | Potency [9]

NS(=O)(=O)c1cc2c(cc1Cl)NC(CSCc1ccccc1)=NS2(=O)=O
inactive: Potency [1] | Potency [2] | Potency [3] | Potency [4] | Potency [5] | outcome [7] | outcome [8] | Potency [9]

C/C(=C(\CCOP(=O)(O)O)SC(=O)c1ccccc1)N(C=O)Cc1cnc(C)nc1N
inactive: activity change, negative = cytotoxic [1] 5.99% [at 4.84 µM] | activity change, negative = cytotoxic [2] 9.87% [at 6.03 µM] | activity change, negative = cytotoxic [3] 28.8% [at 4.84 µM] | activity change, negative = cytotoxic [4] 12% [at 6.18 µM] | activity change, negative = cytotoxic [5] 3.8% [at 4.84 µM] | activity change, negative = cytotoxic [6] -1.82% [at 4.84 µM] | activity change, negative = cytotoxic [8] 26.4% [at 4.84 µM] | activity change, negative = cytotoxic [9] 27.9% [at 4.84 µM]
